From PubChem
SMARCA2 activ = SMARCA2 function activation, primary screen; MG213 cells, MMTV-luciferase reporter, dexamethasone, overnight; 370,000 tested, 1% active; activation, % at 9.1 µM; AID 652017; in the data active means activation above about 7.8%
HSF1 inh = HSF1 inhibition | activity change, negative = inhibition, % at 7.5 µM (by protocol) | 300,000 tested, 0.77% active | NIH3T3-HGL HSE-luciferase, MG132-induced, luminescence 8 h; active compounds read low;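 active means more than half of replicate wells show activity change below -50%, luminescence cut by over half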;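 further: luciferase reports HSF-1 transcriptional activity via heat shock element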
HSP90 inh = HSP90 refolding inhibition in rabbit reticulocyte lysate; luciferase refolding luminescence, 3 h; inhibition, % at 5.6 µM; 290,000 tested, 0.91% active;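 active means inhibition above the screen-wide mean plus 3 SD, computed separately per campaign, cut at about 16% in these data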;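 further: inhibitors lower the luminescence because luciferase stays unfolded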
PG9 Ab binder = PG9 antibody binding by small molecule | inhibition, % at 6.7 µM | TR-FRET gp120-PG9 antibody binding | 360,000 tested, 0.43% active; in the data active means inhibition above about 8.5%
AI-2 QS modul = modulates the Vibrio harveyi AI-2 quorum sensing system | 300,000 tested, 0.4% active | activity change, % at 7.5 µM | AID 2094 | Vibrio harveyi JMH597 AI-2 luminescence/OD600 ratio, 9 h; active compounds read low; strain lacks LuxN and CqsS sensors; 0 = neutral-control median; in the data active means activity change below about -75%, passing the limit was not always enough;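 further: luminescence divided by OD600 gain over 9 h not by final OD600 alone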
GAA850 FXN act = frataxin GAA850 promoter activation; 360,000 tested, 0.56% active; HEK293 lucGAA850 FXN promoter luciferase reporter, 24 h; percent of 10 µM SAHA response; activation, % at 6 µM;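 active means activation above the average of all compounds screened plus 3 SD, cutoff fixed separately per campaign, cut at about 7.5% in these data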
A number is an active result; 0 = inactive; - = no result given. Compounds with a hit are over-represented: about 3.4% of the library has one in this group of screens.

SMILES	SMARCA2 activ	HSF1 inh	HSP90 inh	PG9 Ab binder	AI-2 QS modul	GAA850 FXN act
CCOC(=O)c1c(C)[nH]c(C(=O)N/N=C/c2cc([N+](=O)[O-])ccc2O)c1C	0	-59	0	0	0	0
CCCC(=O)c1cc2c(cc1NC(=O)c1cccs1)OCCO2	0	0	0	0	-	0
CC(=O)Nc1ccc(SCC(=O)N2CCN(S(=O)(=O)c3ccccc3)CC2)cc1	0	-57	0	0	-	0
CCOC(=O)CNC(=O)CSc1nnc(-c2ccccc2)n1CC	0	-	-	-	-	-
CSc1ccccc1NC(=O)c1cc(C)on1	0	0	0	0	0	0
O=C(CCSc1ccccc1)Nc1ccc(S(=O)(=O)Nc2ncccn2)cc1	0	0	0	0	-79	0
CS(=O)(=O)c1ccc(C(=O)OCc2nnc(-c3ccc(Cl)cc3)o2)cc1[N+](=O)[O-]	-	-96	0	-	0	14
O=C(NC(=S)NCC1COc2ccccc2O1)c1ccccc1 (stereo unspecified)	0	0	0	0	0	0
CN(C)S(=O)(=O)c1ccc(N2CCCC2)c(C(=O)Nc2ccccc2)c1	0	0	-	0	0	0
O=S1(=O)CC(c2ccccc2)=NN=C(c2ccccc2)C1	0	-	-	0	-	0
CCOC(=O)[C@@]12CCCC=C1N(CCc1ccc(Cl)cc1)C(=O)[C@H]2CC(=O)NCc1cccs1	0	-	-	-	-	-
CC(C)[C@H](Nc1nc(-c2ccccc2)nc2c1oc1ccccc12)C(=O)O	0	-55	0	0	0	0
CCOc1ccc(OCc2ccc(C(=O)NCC3CCCO3)o2)cc1 (stereo unspecified)	0	0	16	0	0	0
CC(NC(=O)c1c(N)[nH]c(C(=O)c2ccccc2)c1-c1ccccc1Br)c1cccc2ccccc12 (stereo unspecified)	0	-	-	0	-	-
O=C(O)c1ccc(C=C(c2nc3ccccc3s2)c2nc3ccccc3s2)cc1	0	0	0	0	0	0
CC(C)C[C@@H]1COc2cccc(N3CCCC3)c2S(=O)(=O)N1	0	-	-	0	-	-
C[C@@H]1CCCCO[C@H](CN(C)Cc2ccncc2)[C@@H](C)CN([C@H](C)CO)C(=O)c2cc(N(C)C)ccc2O1	0	-	-	0	-	-
COc1cccc(NC(=O)n2ncc3c(C)cccc32)c1	0	0	35	0	0	0
CC(C)CN1C(=O)C[C@]2(C(=O)N(C)c3ccc(NS(=O)(=O)C4CCCCC4)cc32)C1c1ccccc1 (stereo partly specified)	0	-	-	-	-	-
O=C(CN1CCN(c2ccc(O)cc2)CC1)Nc1cc(S(=O)(=O)N2CCCC2)ccc1Cl	0	-56	0	0	0	0
COC(=O)C1=C(C)N(Cc2cccc(C(F)(F)F)c2)C(=NCC2CC2)NC1c1cccc(Cl)c1 (stereo unspecified)	0	-	-	0	-	-
CCOC(=O)[C@@]12CCC3=C1N(CCC3)C(=O)[C@H](CC(=O)N1CCOCC1)C2	0	-	-	-	-	-
COc1ccc(/C(N)=N/OC(=O)C2CCCCC2)cc1OC	0	0	0	0	0	9.0
Cc1ccc(S(=O)(=O)NN=Cc2ccccc2Cl)cc1	0	-	-	0	-	0
COC(=O)CC1N(S(=O)(=O)c2ccc(C)cc2)c2ccccc2C1(C(=O)OC)C(=O)OC (stereo unspecified)	0	-	-	0	-	-
SMILES	SMARCA2 activ	HSF1 inh	HSP90 inh	PG9 Ab binder	AI-2 QS modul	GAA850 FXN act
O=C(CCc1ccccc1)N[C@H]1[C@H](OCc2ccccc2)CCC[C@@]12C(=O)N(Cc1ccccc1)c1ccc(-c3ccccn3)cc12	0	-	-	-	-	-
NC(=O)CN1CCN(CCN2C(=O)c3cccc4cccc(c34)C2=O)CC1	0	0	0	0	0	0
O=C(NCCCN1CCC(Cc2ccccc2)CC1)C1CC(=O)N(C2CCCC2)C1 (stereo unspecified)	0	-62	0	0	0	0
COC(=O)C(Cc1ccc(O)cc1)NS(=O)(=O)Cc1ccccc1 (stereo unspecified)	0	-	-	0	-	-
CCCS(=O)(=O)N1CCc2cc(OC)c(OC)cc2C1	0	-55.1	0	0	0	0
CC(=O)c1cccc(NC(=O)CN2C(=S)NC(C)(C)CC2C)c1 (stereo unspecified)	0	-62	0	0	0	0
CCC(=O)Nc1nc(C)c(-c2csc(Nc3ccc(C(=O)O)cc3)n2)s1	0	0	0	0	0	0
OCCOCCNc1ncnc2c1cnn2-c1ccccc1	7.8	0	0	0	0	0
CCOc1ccccc1N1CCN(CC(=O)NC(C)c2ccccc2)CC1 (stereo unspecified)	0	-61	0	0	0	0
CCCc1cc(=O)oc2cc(C)cc(OCC(=O)NCCCn3ccnc3)c12	0	-76	0	0	0	0
COC(=O)c1ccccc1-c1ccc(C(c2c(C)[nH][nH]c2=O)c2c(C)[nH][nH]c2=O)o1	7.9	0	0	0	0	0
COc1ccc(-n2c(C)cc(C(=O)CSc3ccc(NC(C)=O)cc3)c2C)cc1	0	0	0	0	0	0
CCOc1cc(C(=S)N2CCOCC2)ccc1OS(=O)(=O)c1ccc(NC(C)=O)cc1	0	0	0	0	0	0
N=c1c(C(=O)NC2CCCC2)cc2c(=O)n3ccccc3nc2n1Cc1ccccc1	0	-91	0	0	0	0
Cc1ccc(/C=C2\SC(=S)N(CCCC(=O)NNC(=O)c3ccccc3O)C2=O)cc1	0	-52	0	0	0	0
CCc1ccccc1NC(=O)c1ccc(NS(C)(=O)=O)cc1	0	-56	0	0	0	0
Cc1cc(NC(=O)C2C3C(=O)N(Cc4ccc(Cl)cc4)C(C(=O)NC(C)(C)C)C34C=CC2(C)O4)no1 (stereo unspecified)	0	-55	0	0	0	0
O=C(NC(=S)N1CCN(c2ccc(C(F)(F)F)cc2[N+](=O)[O-])CC1)c1cccs1	0	-94	0	0	0	0
Cc1cc(O)c(C2=Nc3ccccc3SC(c3ccc(Cl)cc3)C2)c(=O)o1 (stereo unspecified)	0	-54	0	0	0	0
COC(=O)[C@]12C[C@H](CC(=O)NCc3ccc(OC)c(OC)c3)C(=O)N(Cc3ccccc3)C1=C[C@H](C(C)(C)C)O[C@@H]2C	0	-	-	0	-	-
O=C(NNc1nc2cc3c(cc2s1)OCCO3)c1ccc(F)cc1	0	0	0	0	-90	0
CCn1c(COc2ccc(C)cc2)nnc1SCc1cccc(C(F)(F)F)c1	0	-	-	-	-	-
CC(C)(C)S(=O)(=O)N1C[C@@H]2CC(=O)C(CCO)=C2[C@H]1CCO	0	-	-	0	-	-
COC(=O)C1=C(C)N(Cc2cccc(C(F)(F)F)c2)C(=NCC2CC2)NC1c1ccc(F)cc1 (stereo unspecified)	0	-	-	0	-	-
CCOc1ccc(NC(=S)N(CCc2ccncc2)C(C)C)cc1	0	-53	0	0	0	0
O=C1C(Cl)=C(NCCc2ccccc2)C(=O)N1CCc1ccccc1	7.9	0	0	0	0	0
Cc1cc(C)n(-c2ccc(NC(=O)C3CCCCN3C(=O)c3ccoc3C)cc2)n1 (stereo unspecified)	0	-70.2	0	0	0	0
O=C(O)c1cccc(Cn2c(Cl)c(/C=N/Nc3ccccc3)sc2=O)c1	-	0	0	-	0	0
COCC1CCN(C(=O)c2ccc(OC)c(OC3CCN(C(C)C)CC3)c2)CC1	0	0	0	0	0	0
O=C(CNC(=O)c1cccc(F)c1)N/N=C/c1ccc([N+](=O)[O-])s1	0	0	0	0	-148	0
